Structures are written as SMILES. In all, about 2,300 compounds went through this assay and about 300 (13%) were called active. These entries were drawn from the full list. Unmarked numbers belong to inactive results.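 The calls were made as follows: active = mean inhibition of the replicates above the hit cutoff set in the primary screen (cut at about 17% in these data); inactive = the rest.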

In this assay the target is Sialate O-acetylesterase (Homo sapiens) (UniProt Q9HAT2). The experiment in a line: sialate O-acetylesterase blockers re-tested – biochemical, fluorescence polarization, FP-Rh probe, triplicate, confirmation (AID 1117263).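 Also: 0% = SIAE with DMSO and probe and 100% = probe without SIAE; inhibitors lower polarization as more probe stays unbound to SIAE.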 The settings on record: SIAE FP-Rh activity-based probe, at 9.66 µM, stronger effect = higher value. (In general: Fluorescence polarisation rises when a labelled molecule tumbles more slowly, as on binding a larger partner.)
Sialate O-acetylesterase (Homo sapiens), sequence (Q9HAT2 whole entry, looked up): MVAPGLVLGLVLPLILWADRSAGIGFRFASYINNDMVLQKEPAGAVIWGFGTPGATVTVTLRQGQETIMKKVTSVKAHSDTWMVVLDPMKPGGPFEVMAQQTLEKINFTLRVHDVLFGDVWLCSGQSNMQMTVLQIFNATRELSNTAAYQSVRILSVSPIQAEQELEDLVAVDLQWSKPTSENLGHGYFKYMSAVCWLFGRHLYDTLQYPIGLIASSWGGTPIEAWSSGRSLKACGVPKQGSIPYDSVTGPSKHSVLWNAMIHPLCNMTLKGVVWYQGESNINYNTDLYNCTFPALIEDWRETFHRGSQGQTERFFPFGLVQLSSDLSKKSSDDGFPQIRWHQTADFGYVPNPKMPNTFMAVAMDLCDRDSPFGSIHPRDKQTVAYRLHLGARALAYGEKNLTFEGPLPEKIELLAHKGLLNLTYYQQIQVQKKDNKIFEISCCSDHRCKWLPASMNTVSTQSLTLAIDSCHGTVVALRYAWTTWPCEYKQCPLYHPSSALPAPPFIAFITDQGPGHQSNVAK
For `COc1cccc(/C=N/Nc2cc(C)nc(-c3ccccc3O)n2)c1O`, the inhibition – broadly, the relative decrease from the control value, in per cent – is -14.6%. Under `Cc1cc2ccccn2c1C(=O)c1cccc(F)c1` stands -0.9%; under `CC(C)=CCCC1(C)C=Cc2c(ccc3c2[nH]c2cc(O)c(C)cc23)O1` (centres undefined), 2.11%; under `COc1ccc(/C=N/NC(=O)c2ccncc2)cc1CN1CCCc2ccccc21`, 22.8% (active). In the case of `CN(CC(=O)Nc1cccc(F)c1)CC(=O)Nc1cccc([N+](=O)[O-])c1`, the inhibition is 1.24%. As to `Cc1ccc(N=C2NC(=O)/C(=C/C=C/c3ccco3)S2)cc1C`, the inhibition is -34.3%.

With `CC(C)/C=N/NC(=O)c1cc(Br)ccc1O`, the inhibition was 4.2%. As for `CC(=O)Nc1ccc(Nc2cc(C)nc(Nc3ccc(NC(C)=O)cc3)n2)cc1`, the inhibition was 4.83%. Take `COc1cc(/C=N\Nc2nc(-c3cccs3)c(NC(C)=O)s2)ccc1O`: the inhibition was 13.2%. As for `CCCCC[C@H](C)N1C[C@@H](COCc2ccccc2)Oc2cc(N3CC[C@@H](N(C)C)C3)ccc2S1(=O)=O`, the inhibition was 23.2% (active). `COc1cc(C(=O)Nn2c(O)c(C3=c4ccccc4=NC3=O)sc2=S)ccc1O`: the inhibition is 34.8% (active). With `CC(C)c1cc(N=O)cc(C(C)C)c1O`, the inhibition was -26.2%. Turning to `COc1ccc(Cc2nc3ccc(C(=O)N4CCC(N(C)C)C4)cc3o2)cc1` (centres undefined), the inhibition was -0.71%. For `C=CCN1C(=O)[C@@H](CC(=O)NCC2CCCCC2)[C@]2(C(=O)OC)CCCCC=C12`, the inhibition is 4.13%. On to `O=c1[nH]n(-c2ccc([N+](=O)[O-])cc2)c(=O)c2ccccc12`, for which the inhibition was 19% (active). In the case of `CNC(=S)NNC(=O)c1oc2nc(-c3ccccc3)cc(-c3ccco3)c2c1N`, the inhibition was 3.72%. Consider `CCOC(=O)N1CCN(C(=O)CSc2ccc(Cl)cc2)CC1`, for which the inhibition is -2.01%. For `COc1ccc(C2OCC3(CO2)SC(=O)NC3=O)cc1OC` (centres undefined), the inhibition was -9.1%. In the case of `COc1ccc2nc(Nc3nc4cc5c(cc4s3)OCCO5)sc2c1`, the inhibition is 0.67%. As for `CCOc1ccccc1Nc1ccc(C(=O)O)cc1[N+](=O)[O-]`, the figure is -0.47%; as for `Cn1c(NN)nc2sc3c(c2c1=O)CCC3`, 11.8%. With `O=C(CC[C@H]1O[C@@H](n2ccc(=O)[nH]c2=O)[C@H](O)[C@@H]1O)N[C@H](Cc1ccccc1)C(=O)NCCCN1CCCC1=O`, the inhibition is 32.5% (active). On to `CNS(=O)(=O)c1ccc2c(c1)[nH]c(=S)n2C`, for which the inhibition is 8.04%. Take `Oc1ccc2ccc3cccc[n+]3c2c1`: the inhibition was 4.67%. Under `CCN(C(=O)COC(=O)C1CCN(S(=O)(=O)c2ccc(C)c(C)c2)CC1)C1CCS(=O)(=O)C1` (centres undefined) stands 2.26%. As for `S=C(NCCCc1cnc[nH]1)NCCCN(Cc1ccc(Cl)c(Cl)c1)c1ccc(Br)cn1`, the figure is 30.6% (active); as for `O=C(Nc1ccccc1N1CCCC1)c1ccc(F)c(S(=O)(=O)N2CCOCC2)c1`, -3.75%; as for `Oc1ccc(/C=N/N(Cc2ccccc2)c2ccccc2)cc1`, 9.47%.

`CC(=O)CSc1nnc(CSc2ncccn2)n1C1CCCCC1`: the inhibition is -1.2%.

Consider `CC1(C)C/C(=C(/C#N)C(N)=O)CCO1`, for which the inhibition was -3.01%. Regarding `COC(=O)C1=C(NC(=O)C(C)(C)C)CCS1`, the inhibition was 0.95%.

As for `CNC(=S)N/N=C/c1cn(Cc2ccc(C)cc2)c2ccccc12`, the inhibition is 9.36%. For the compound `Cc1cccc(C2c3c(n(C)c(=O)n(C)c3=O)N=C3c4ccccc4C(=O)C32)c1` (centres undefined), the inhibition was -3.19%. With `Oc1ccccc1C1=NN(c2ccccc2)C(c2ccccc2)C1` (centres undefined), the inhibition was 6.69%. On to `CCOC(=O)C1Sc2[nH]c(=O)sc2C(c2ccc(Cl)cc2)C1C(=O)OCC` (centres undefined), for which the inhibition was 5.84%. Turning to `CN(C)c1ccc(N/C=C/C(=O)C(F)(F)F)cc1`, the inhibition is 2.35%. Take `Cc1ccc(C2Nc3cccc4cccc(c34)N2)cc1`: the inhibition was 7.48%. In the case of `Cc1ccc(/C=N/NC(=O)c2cc3ccccc3cc2O)o1`, the inhibition was 3.65%. `COC(=O)C(C)Sc1ccc2nnc(-c3cccc(F)c3)n2n1` (centres undefined): the inhibition is -0.98%.

As to `Cc1ccc(OCC(=O)Nc2ccc(-c3nnc(-c4ccco4)o3)cc2)cc1`, the inhibition was -15.4%. Turning to `CCCCn1c(N)c(N(CC(C)C)C(=O)CSc2ccc([N+](=O)[O-])cc2)c(=O)[nH]c1=O`, the inhibition is 4.78%. In the case of `COc1ccc(OC)c(CN2CCN(C(=O)CNC(=O)c3cc(C)cc(C)c3)CC2)c1`, the inhibition is -0.63%.

On to `O=C(NN=C1CCC(=NNC(=O)c2cccnc2)CC1)c1cccnc1`, for which the inhibition is 6.57%.

For the compound `CN(Cc1ccc(C(F)(F)F)cc1)C(=O)[C@H]1O[C@@H](n2cnc3c(N)ncnc32)[C@H](O)[C@@H]1O`, the inhibition is 68.3% (active). As for `Oc1ccc(N=Cc2c(O)ccc3ccccc23)cc1`, the figure is -1.4%.

For `COc1ccccc1/C=C/C=N/NC(=O)CN1CCN(Cc2ccccc2)CC1`, the inhibition was -1.91%.

Take `COc1ccc(N2CCN(c3ccc([N+](=O)[O-])nc3)CC2)cc1`: the inhibition is 8%. Regarding `CCN(CC)CCCC(C)n1c2nc(=O)[nH]c(=O)c-2nc2cc(Cl)ccc21` (centres undefined), the inhibition is 25.5% (active). Regarding `Cc1ccc(C(=O)N/C(=C/c2ccc(-c3cccc([N+](=O)[O-])c3)o2)C(=O)NCCCN(C)C)cc1`, the inhibition is 0.77%. On to `CCOC(=O)C1=C(c2ccccc2)O/C(=C(/C(=O)OC)C(F)(F)F)S1`, for which the inhibition is -7.25%. On to `COc1ccc(C2C(C(C)=O)=C(O)C(=O)N2CCc2c[nH]c3ccccc23)cc1` (centres undefined), for which the inhibition was 0.13%. `C/C=C/c1ccc(OCC(=O)OCC(=O)Nc2c(C)nn(-c3ccccc3)c2C)c(OC)c1`: the inhibition is 3.24%. Turning to `CCOc1cc(N2CCOCC2)c(OCC)cc1NC(=O)COc1cccc2cccnc12`, the inhibition was 8.9%. Turning to `COc1ccc(-c2csc(Nc3ccc(O)cc3)n2)cc1`, the inhibition is 2.15%. As for `COc1ccc(NC(=O)/C(N=Nc2cccc(S(=O)(=O)Nc3ccc(SC(F)F)cc3)c2)=C(\C)O)cc1`, the inhibition was -11.2%. Under `Nc1ccc2nc3c(=O)[nH]c(=S)[nH]c3nc2c1` stands 32.7% (active). In the case of `Oc1ccc(N=Cc2sc3ccccc3c2Cl)cc1`, the inhibition is -0.14%. For `O=C(N/N=C/c1ccc(O)c2ccccc12)c1cccnc1`, the inhibition was -1.25%. Consider `CCn1c(SC)nc(O)c(C(c2ccc(OC)c(O)c2)c2c(O)nc(SC)n(CC)c2=O)c1=O`, for which the inhibition is -4.61%. Take `Cc1ccnc(NS(=O)(=O)c2ccc(NC(=O)c3ccc(S(=O)(=O)N4CCOCC4)cc3)cc2)n1`: the inhibition was 1.77%. Consider `CCC(C)c1ccc(O)c(/C=N/O)c1` (centres undefined), for which the inhibition was 8.65%. Under `CCOc1ccc(Cn2c(SCCCCC#N)nc3c2c(=O)n(C)c(=O)n3C)cc1OCC` stands 3.27%; under `CCOc1ccc(NC(=O)C/C(C)=N/NC(=O)Cc2cccs2)cc1`, 4.73%; under `O=C(N/N=C/c1sc(N2CCCCC2)nc1-c1cccs1)c1cccnc1`, 16.6%. In the case of `Cc1cc2ccccc2n1CCNC(=O)COc1ccc2ccccc2c1`, the inhibition is 9.71%. On to `COc1ccc(-c2cc(C(=O)NC(Cc3c[nH]c4ccccc34)C(=O)O)c(C)o2)cc1OC` (centres undefined), for which the inhibition was 10.6%.

For `O=C(NNc1c2ccccc2nc2ccccc12)c1cc2ccccc2cc1O`, the inhibition was 13.8%. Turning to `O=C1CC(c2ccccc2)=NN1c1ccc([N+](=O)[O-])cc1`, the inhibition was -0.43%. On to `CCOC(=O)/C(N=Nc1cc(C(=O)O)cc(C(=O)O)c1)=C(\O)CCl`, for which the inhibition was 2.21%. As for `O=C(Nc1cccc(Cc2ccccc2)c1)Nc1ccc2nc([C@@H]3O[C@H](CO)[C@@H](O)[C@H](O)[C@H]3O)[nH]c2c1`, the inhibition is 10.5%. Regarding `Cc1[nH]c2ccccc2c1C(=O)CSCC(=O)O`, the inhibition is -9.03%. With `CC(=O)Nc1ccc(S(=O)(=O)Nc2ccc(N3CCCCC3)cc2)cc1`, the inhibition is 4.68%. Turning to `Cc1nc(-c2ccc(Cl)cc2)sc1C(=O)NN`, the inhibition was -2.12%. Take `CCOC(=O)C(=O)C1C(=O)Nc2ccccc21` (centres undefined): the inhibition was 6.34%. Regarding `NNC(=O)c1oc2nc(-c3ccccc3)cc(-c3ccco3)c2c1N`, the inhibition is 56% (active).

With `Cc1ccc(Nc2nc(-c3ccc(O)cc3O)cs2)nc1`, the inhibition is 9.2%. Under `Cc1cccc(C)c1NC(=O)CN(C)C(=O)CCC(=O)c1ccccc1` stands -0.52%; under `Cc1ccc(NC(=S)NCCN2CCOCC2)cc1`, 2.38%; under `Nc1ncnc2c1ncn2[C@@H]1O[C@H](C(=O)NCC(F)(F)F)[C@@H](O)[C@H]1O`, 44.1% (active). Consider `COc1ccc2[nH]c(=S)cc(C)c2c1`, for which the inhibition was -5.42%.

`CCOC(=O)C1=C(C)N=C2c3ccccc3C(=O)C2C1c1ccc(Br)cc1` (centres undefined): the inhibition was 7.01%. On to `c1ccc2[nH]c(-c3nc4ccccc4[nH]3)nc2c1`, for which the inhibition was 5.66%.

For the compound `Oc1ccc(C2Nc3cccc4cccc(c34)N2)cc1`, the inhibition is 29.6% (active). As for `O=C1CCCC(O)=C1N=Nc1ccc(S(=O)(=O)N2CCOCC2)cc1`, the figure is 3.36%; as for `C[C@@H]1O[C@@H](OC[C@H]2O[C@@H](Oc3c(-c4ccc(O)cc4)oc4cc(O)cc(O)c4c3=O)[C@H](O)[C@@H](O)[C@@H]2O)[C@H](O)[C@H](O)[C@H]1O`, 6.07%. Take `O=C(O)c1ccccc1N=N/C(=N/Nc1cc(S(=O)(=O)O)ccc1O)c1ccccc1`: the inhibition was 9.57%. In the case of `CCOc1ccc(Nc2nc(Cc3nnc(SCC(=O)NC4CCCC4)n3C)cs2)cc1`, the inhibition is 5.78%. In the case of `CC1CCCCC1NC(=O)/C(C#N)=C/C=C/c1ccccc1[N+](=O)[O-]` (centres undefined), the inhibition is -0.36%. As for `Cc1nc2ccc(C(=O)N3CCSCC3)cc2s1`, the inhibition is -7.27%. Regarding `COc1ccc(CCNc2ncnc3nc[nH]c23)cc1OC`, the inhibition was -2.94%. Consider `CC(C)(O)C#Cc1ccc(C(=O)N2CCC(C(N)=O)(N3CCCCC3)CC2)cc1`, for which the inhibition was 2.82%.

Consider `NNc1nc2c(Cl)cccc2s1`, for which the inhibition is 5.82%. `CC(C)CCNC(=O)C1CCCN(S(=O)(=O)c2ccc(F)cc2)C1` (centres undefined): the inhibition is 1.12%. On to `CCn1c(=O)n(CC)c2cc(N3CCCC3)c(NC(=O)c3ccccc3Br)cc21`, for which the inhibition is 2.42%. Take `CC(NS(=O)(=O)c1ccc(Cl)cc1)C(=O)Nc1ccc2c(c1)OCCO2` (centres undefined): the inhibition was -0.44%. In the case of `O=C(CSc1ccc(-c2ccco2)nn1)Nc1cccc(F)c1`, the inhibition was 0.25%. As for `O=C1CCN(C(=S)NCCc2ccccc2)CC1`, the inhibition was -3.6%. As for `O=C(O)Cc1sc(-c2ccccc2)nc1-c1cccs1`, the figure is -3.2%; as for `S=C(Nc1ccc(Br)cc1)NC1CCN(Cc2ccccc2)CC1`, 2.28%; as for `CCOC(=O)c1c(C)nn(-c2ncccc2NC(=O)CCC(=O)O)c1C`, -3.52%. Take `O=C(NC(=S)Nc1ccc(NC(=O)c2cccs2)cc1)c1ccc([N+](=O)[O-])cc1`: the inhibition was 15.2%. As to `NS(=O)(=O)c1ccc(NC(=O)COC(=O)c2c3c(nc4ccccc24)/C(=C\c2ccc4c(c2)OCO4)CCC3)cc1`, the inhibition is -152%. Take `Cc1nc2cc(NCc3cccs3)ccc2n1C`: the inhibition is -2.47%. For `COCCOC(=O)c1sc(=S)n(CCOC)c1N`, the inhibition was 9.71%. Take `Cn1cccc1/C=N/NC(=O)CNc1cccc2ccccc12`: the inhibition was 5.62%. Take `Oc1ccc(CNc2ccccc2O)cc1`: the inhibition was -1.96%. As for `CCOc1ccc(Nc2nc(Cc3nnc(SCC(=O)c4ccc(C)cc4)o3)cs2)cc1`, the figure is 5.41%; as for `CC(=O)Nc1cccc([N+](=O)[O-])c1`, 1.2%. For `CN1c2ccc(C=O)c3c(C=O)ccc(c23)N(C)C1(C)C`, the inhibition was 4.27%.

Source of the values: PubChem BioAssay AID1117263 (The Scripps Research Institute Molecular Screening Center, 2014).
